# Legend:
# Assay in all cases: PBM binding z-score (relative to random genomic background probes); higher = stronger binding; sequences stand for … in GC…GCGATTGACAGCGTAGAATGAAGG
# [1] = tested on: RARb homodimer (NR concentration 270 nM)
# Summary of the method: (§1)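 Each nuclear receptor dimer, without ligand, was incubated for 1 h on custom Agilent 4×180K protein-binding microarrays. Binding was detected with antibodies against each partner (one per run), and scanned fluorescence was regression-normalized. The binding z-scores are referenced to random human genomic background probes.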
# [2] = tested on: RARg:RXRa (NR concentration 270 nM, RXRa partner concentration 90 nM)
# Summary of the method: as §1
# [3] = tested on: RARg homodimer (NR concentration 270 nM)
# Summary of the method: as §1
# [4] = tested on: RXRa DBDmut IVT, anti-RXR (DBD mutation: RXRa K156A/R161A, NR concentration 90 nM)
# Summary of the method: as §1
# [5] = tested on: RXRa homodimer (NR concentration 180 nM)
# Summary of the method: as §1
# [6] = tested on: THRa:RXRa (NR concentration 90 nM, RXRa partner concentration 90 nM)
# Summary of the method: as §1
# [7] = tested on: THRa homodimer (NR concentration 90 nM)
# Summary of the method: as §1
# [8] = tested on: VDR homodimer (NR concentration 270 nM)
# Summary of the method: as §1
Sequence,PBM binding z-score [1],PBM binding z-score [2],PBM binding z-score [3],PBM binding z-score [4],PBM binding z-score [5],PBM binding z-score [6],PBM binding z-score [7],PBM binding z-score [8]
TCTGCTAGGTCAACGATGGTCAGATAATCTGCTA,3.47,3.89,5.5,0.978,3.11,3.17,0.478,-0.329
TCTTGTAGATCAATTGAGGTTAAGAAAGTGCGCT,0.953,0.568,0.0458,1.05,0.886,3.84,0.878,0.579
AGTCAAAGTTCATCTAGGTAAAGTAAGATATGCT,3.76,5.67,6.09,4.8,5.07,3.07,0.199,5.29
TCTTGTAGATCAGCAGGATAAGAAAGCTGGCCAA,-0.798,-0.461,-0.47,0.379,-0.273,-0.557,-0.84,-0.775
TTACCAAGGTTAAGGTCGTTGATCCCTCTGTAGA,2.57,2.63,2.31,1.41,3.4,3.73,3.45,2.83
CTCGAAAGGTAGGTTGAGGTGAGTATACGGATAA,0.59,0.129,0.396,-0.171,0.223,3.9,1.24,0.0952
CCTTCTAGGTCATGGTCAGCTAATCTACAGTATG,3.46,4.02,5.08,2.02,3.37,3.45,2.5,0.794
ACAGACAGGTGATGACGGTAACTCAGGCTATCAT,0.213,0.122,0.261,-0.0365,0.15,0.339,-0.087,-0.266
AATACAGGGTCATCGTAGGCCAAAGTACGCACAG,3.71,5.86,5.3,3.63,6.87,4.53,1.34,3.98
GGAACGAGGGCAAAGTTGATGGCATCTGTCGACG,1.32,2.05,1.74,2.62,1.97,1.55,-0.087,1.7
TGTCAAAGTTCAAAGGTAACGTATGTATCCACAC,3.78,6.21,5.94,4.28,6.97,3.08,-0.0625,3.87
TCATATAGGTAAAGAGGTGAAAGTCCGTAAGTTA,1.56,1.37,0.762,1.73,2.04,1.8,0.621,0.613
ACTTACGGGTCAAAGAGGTTATAGCACGCGTATA,3.42,5.32,4.72,2.54,6.31,3.45,0.218,3.59
ATATGTAGGTTAGCTGGGGTCATGCAGACTAGGC,4.19,4.65,3.65,1.38,6.31,5.42,3.72,4.15
ATATGTAGGTTACATCCGGGTCATTTAGGCTATG,2.76,3.59,1.81,1.21,3,3.7,2.55,2.98
TTACCACGGTGAAGGTCGTTGATCCCTCTGTAGA,1.29,0.459,0.382,-0.000966,1.37,0.834,0.375,0.451
CAAACTAGGTTAAGAGGTCAAAGTCCGCTTCCCG,4.7,5.88,5.15,2.2,6.79,3.89,1.83,4.48
CTACCAAGGTGAACAAGGTCGTTGACTACTATTC,2.28,2.17,1.67,1.6,2.34,3.49,2,2.59
TGTCAAAGTTCAAAGGTAACGAAAGTATCCACAC,3.89,6.36,6.02,4.4,7.81,2.97,0.0782,4.73

Sequence,PBM binding z-score [1],PBM binding z-score [2],PBM binding z-score [3],PBM binding z-score [4],PBM binding z-score [5],PBM binding z-score [6],PBM binding z-score [7],PBM binding z-score [8]
CCTTACGGGGCACGAGGTTATAGCACGACGAGCG,1.27,2.07,1.74,-0.444,1.92,1.48,0.0456,0.346
CGTCAAAGTTCAAGGTAACGTATCAGAAAGCAGC,3.97,5.22,6.45,4.52,4.44,3.06,1.44,3.38
AGAATGAGGTTATACGTAGATCAAGGAAGAAAGT,0.606,1.96,1.11,1.82,2.3,2.04,0.406,0.854
CGTCCAAGCTCAATGCTAGGTCAGTGAAAGCATT,1.84,0.587,0.598,-0.0158,-0.025,1.09,0.344,-0.453
AGAATGAGGTTCTACGTAGATCAGGGAAGAAAGT,-0.327,-0.12,0.0722,0.025,-0.0793,-0.0436,-0.709,-0.322
ATCGAAAGGTTGAGGTGAGTATAGAGAAAGGGAA,1.24,1.39,1.25,-0.21,1.16,2.38,1.27,0.34
ACTAGCAGGCCAAGGGTCACACAAGATTAGTCCG,4.06,4.6,4.2,0.3,4.68,3.16,0.442,1.42
TCTATTAGCTGATTAGGGCAACCGAAACAGCGGA,-0.0375,0.212,0.313,0.509,0.233,0.211,-0.143,-0.58
CGTCCAAGGTGAATGCTAGGTCAGTGAAAGCATT,2.81,3.71,1.91,-0.198,1.02,3.27,1.59,-0.00133
CCGACTGGGGCAAGGTTACCATCACGCACAGCCA,1.61,1.08,1.33,-0.402,1.18,1.22,0.274,-0.0347
TAGCCTAGGTCATTCAAGGGCCAGTATAGAAAGC,3.38,5.84,4.64,1.71,3.14,4.3,0.514,1.25
AGTCAAAGTTCACTAGGTAACGTCAGATTCAGCT,3.86,5.2,5.98,4.32,4.31,1.96,0.43,3.7
CGTCCAAGGTCAGAGAGGTCAGTGATTGCCGAGT,5.16,6.26,7.26,3.31,5.33,4.13,3.03,5.48
TCATATAGGAAAAAGGTGAAAGTCGGTGTGGTAA,1.66,0.803,0.339,1.88,1.5,1.11,0.221,0.152
TCTTGTAGATCAATAGAGGCTAAGAAAGTGCGCT,-0.029,0.139,-0.0605,0.703,0.213,0.676,-0.939,-0.123
CCTGCTAGGTCAATGGTCAGCTAGAGCAGCTCGC,2.68,3.14,3.81,1.45,2.19,2.33,0.515,-0.262
ATCTCTATGTAAAGATAGTTCAGTGAATGCAAAT,0.692,0.486,0.571,0.0227,0.467,0.271,-0.195,0.366
CCTGCTAGGTCAATGGTCAGCCAAAGCAGCTCGC,3.05,3.38,4.35,1.48,2.23,2.06,0.619,-0.16
AGTCAAAGTTCATATAGGTAACGTAAGATATGCT,3.55,5.1,5.32,4.83,4.41,2.28,-0.342,5.14

Sequence,PBM binding z-score [1],PBM binding z-score [2],PBM binding z-score [3],PBM binding z-score [4],PBM binding z-score [5],PBM binding z-score [6],PBM binding z-score [7],PBM binding z-score [8]
CCTAGTTGGTCAAGGTCACACAGGCTATAGGTAC,4.45,4.8,5.13,2.24,4.86,4.16,4.07,4.27
GATACAGGGTCAAGGCCTGAGTACGCGTATTGAT,3.54,5.4,5.41,2.19,5.69,3.37,0.931,2.52
ATCTCTAGGTAAAAGTTCAGGGAATCCCGAGGAT,2.58,2.3,2.18,0.858,2.15,1.54,0.461,1.7
CCTTACGGGTCACTGGCAGGTTATAGCATTTGGA,3.16,5.81,4.75,1.66,4.96,3.14,0.323,1.16
GCTTACGGGACAAAGGTTATAGCATGAATAGAAT,1.47,2.52,1.27,0.777,2.36,1.55,-0.159,0.681
CAAACTAGGTCACGAAAGGTAAAAGTCGAATGAC,3.34,5.16,5.56,2.02,4.2,4.18,1.49,0.85
CAAACTAGGTCAAGGTCAACGTCGGTTTGTGCCA,5.65,6.16,6.86,2.58,5.91,4.62,4.3,3.89
ATCGAAAGGTCGTCAGGTGAGTATACAGAAAGGC,2.67,4.34,3.83,2.04,4.71,3,1.33,1.8
AGAATGAGGTTACCAAAGAGCAGGGAAACGCTTG,0.563,1.8,1.43,0.987,2.24,2.73,0.573,0.0969
ACAGACAGCTGATGAAGGTAACTCAGGCTATCAT,-0.303,0.146,0.225,-0.306,0.083,0.595,-0.25,0.0545
CTACCAAGTTGAACAAGGTCGTTGATTACTATTC,1.75,0.927,0.929,2.12,1.15,2.77,1.57,3.58
CCTACTGGGCCACGAAAGGACATTGATTCAGTGA,1.2,0.593,1.01,-0.0534,-0.0708,1.94,0.069,-0.0244
TCATCTAGGTAATACAGGTGAAAGTCGGCATCTA,0.692,0.578,0.298,1.24,0.959,1.07,0.275,0.373
AGTCAAAGTTCATCTAGGTGACGTAAGATATGCT,3.92,5.42,5.9,4.62,4.44,3.16,0.193,4.86
TCTCGTTGGTCACGGAGGTCACACACGACGGGTA,4.68,4.95,4.91,0.929,4.39,3.73,2.29,2.98
CGTCAAAGTTGAACTAAGGTAACGTAAAGCACGC,1.98,2.06,1.86,0.678,1.68,4.72,1.74,0.519
GCTTACCGGTCAAAGGTTATAGCATGAATAGAAT,2.62,5.63,3.54,0.541,5.37,2.2,-0.177,0.217
TCTTGTAGATCATGCAGGTTAAGAAAGCCTGAGT,0.268,0.108,0.0949,0.784,0.65,0.509,-0.0439,0.115
GGAACGAGGGCAACTTGATAGCAGAGTTTGATGG,1.42,1.7,2.17,2.2,1.13,1.26,0.0506,1.35

# Reference: the supplement of paper PMC6555819
